Measured values published in PubChem BioAssay AID1159580 (chemical genetic matrix, 2015).
Several values for one entry are separate records, joined by “and”; a condition that tells them apart may be missing. Equal entries are not always repeated. Hit rate of the full screen: of about 5,500 compounds, about 2,000 (36%) were called active. About 18% were inconclusive and are not listed. Rule as the data show it: active = normalized growth mostly below about 0.91 (no sharp cut-off); inconclusive = no clear call, values can overlap the other calls; inactive = mostly above about 0.92. The list shows a part of the results.

Assay: chemical genetic growth profiling, strain panel (AID 1159580);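 also: tested at 20 µM; growth read once vehicle control cultures reached saturation at 30 °C; 1 = growth at the plate median or of vehicle wells; lower values mean less growth of the strain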
Conditions: S. cerevisiae deletion strains, growth OD

Measured: normalized growth

O=C(O)C1CCCNC1 (stereo not given)
inactive: locus YAL013W, strain DEP1, hits give low values 1 | locus YAL021C, strain ccr4, hits give low values 1.01 | locus YAL026C, strain drs2, hits give low values 1.02 | locus YAL030W, strain snc1, hits give low values 1.02 | locus YAL040C, strain CLN3, hits give low values 1 | locus YBL061C, strain skt5, hits give low values 1.02 | locus YBR009C, strain hhf1, hits give low values 1.01 | locus YBR021W, strain FUR4, hits give low values 0.999 | locus YBR023C, strain chs3, hits give low values 1.01 | locus YBR171W, strain sec66, hits give low values 1.03 | locus YBR229C, strain ROT2, hits give low values 1.01 | locus YBR231C, strain swc5, hits give low values 1.01 | locus YBR279W, strain paf1, hits give low values 1.01 | locus YCL011C, strain gbp2, hits give low values 1.01 | locus YCL016C, strain dcc1, hits give low values 1.01 | locus YCL029C, strain bik1, hits give low values 1.04 | locus YCL061C, strain MRC1 (second series), hits give low values 1 | locus YCL061C, strain MRC1, hits give low values 1.02 | locus YCL069W, strain vba3, hits give low values 1.02 | locus YCR088W, strain abp1, hits give low values 1.02 | locus YDL005C, strain med2, hits give low values 1.02 | locus YDL035C, strain GPR1, hits give low values 1.01 | locus YDL040C, strain nat1, hits give low values 1.02 | locus YDL074C, strain BRE1, hits give low values 1.03 | locus YDL101C, strain DUN1, hits give low values 1.01 | locus YDL134C, strain PPH21, hits give low values 1.01 | locus YDL185W, strain tfp1, hits give low values 1.01 | locus YDL192W, strain arf1, hits give low values 1.03 | locus YDR001C, strain nth1, hits give low values 1.02 | locus YDR069C, strain doa4, hits give low values 1.02 | locus YDR101C, strain arx1, hits give low values 1.02 | locus YDR137W, strain rgp1, hits give low values 1.02 | locus YDR150W, strain NUM1, hits give low values 1.01 | locus YDR159W, strain sac3, hits give low values 1.02 | locus YDR162C, strain NBP2, hits give low values 1.01 | locus YDR195W, strain ref2 0.991 | locus YDR297W, strain sur2, hits give low values 1.02 | locus YDR318W, strain mcm21, hits give low values 1.03 | locus YDR334W, strain swr1, hits give low values 1.02 | locus YDR335W, strain msn5, hits give low values 1.02 | locus YDR388W, hits give low values 1.02 | locus YDR392W, strain spt3, hits give low values 1.03 | locus YDR502C, strain sam2, hits give low values 1.01 | locus YEL003W, strain gim4, hits give low values 1.03 | locus YEL037C, strain rad23, hits give low values 1.02 | locus YEL061C, strain CIN8 (second series), hits give low values 1.02 | locus YEL061C, strain CIN8, hits give low values 1.01 | locus YER002W, strain NOP16, hits give low values 1.02 | locus YER015W, strain faa2, hits give low values 1.02 | locus YER016W, strain bim1, hits give low values 1.01 | locus YER110C, hits give low values 1.02 | locus YER111C, strain swi4, hits give low values 1.02 | locus YER155C, strain BEM2 (second series), hits give low values 1.02 | locus YER155C, strain BEM2, hits give low values 1 | locus YER167W, strain BCK2, hits give low values 1.02 | locus YFR010W, strain ubp6, hits give low values 1.02 | locus YGL078C, strain dbp3, hits give low values 1.02 | locus YGL086W, strain mad1, hits give low values 0.999 | locus YGL167C, strain pmr1, hits give low values 1.01 | locus YGL173C, strain kem1, hits give low values 1.02 | locus YGL227W, strain vid30, hits give low values 1.02 | locus YGL240W, strain doc1, hits give low values 1.02 | locus YGL248W, strain PDE1, hits give low values 1.01 | locus YGL253W, strain hxk2, hits give low values 1.02 | locus YGR078C, strain PAC10, hits give low values 1.02 and 1.01 | locus YGR135W, strain pre9, hits give low values 1.03 | locus YGR229C, strain SMI1, hits give low values 0.999 | locus YGR252W, strain gcn5, hits give low values 1.01 | locus YHR013C, strain ard1, hits give low values 1.04 | locus YHR027C, strain rpn1, hits give low values 1.01 | locus YHR030C, strain SLT2, hits give low values 1 and 0.996 | locus YHR079C, strain IRE1 (second series), hits give low values 1.02 | locus YHR079C, strain IRE1, hits give low values 1.01 | locus YHR094C, strain hxt1, hits give low values 1.02 | locus YHR129C, strain ARP1, hits give low values 1.01 | locus YHR142W, strain chs7, hits give low values 1.01 | locus YHR200W, strain rpn10, hits give low values 1.01 | locus YIL066C, strain RNR3, hits give low values 1.01 | locus YIL073C, strain SPO22, hits give low values 1.1 | locus YIL125W, strain kgd1, hits give low values 1.02 | locus YIR030C, strain dcg1, hits give low values 1.03 | locus YJL092W, strain hpr5, hits give low values 1.02 | locus YJL095W, strain BCK1 (second series), hits give low values 1.02 | locus YJL095W, strain BCK1, hits give low values 1.04 and 1 | locus YJL115W, strain asf1, hits give low values 1.01 | locus YJL129C, strain trk1, hits give low values 1.04 | locus YJL134W, strain LCB3, hits give low values 1.01 | locus YJL154C, strain vps35, hits give low values 1.03 | locus YJL164C, strain tpk1, hits give low values 1.01 | locus YJL166W, strain qcr8, hits give low values 1.01 | locus YJL168C, strain set2, hits give low values 1.02 | locus YJL187C, strain SWE1 (second series), hits give low values 1.02 | locus YJL187C, strain SWE1, hits give low values 1.01 | locus YJR043C, strain POL32, hits give low values 1.01 | locus YJR066W, strain TOR1, hits give low values 0.923
